Assay results: the supplement of paper PMC12645437, “Orthogonal IMiD-Degron Pairs Induce Selective Protein Degradation in Cells” (ACS Chemical Biology, 2025)
Over roughly 8,300 sequences, “log2 fold change of degron read counts, EGFP-low vs EGFP+ sorted cells (limma voom), compound-induced degradation” has its median near -1.1; the highest 2% begin near 3.2. The sample holds the highest values, similar sequences and a random draw of the others, so the mix is not that of the screen.

Molecular target: T1, CRBN, Q96SW2
T1 chain: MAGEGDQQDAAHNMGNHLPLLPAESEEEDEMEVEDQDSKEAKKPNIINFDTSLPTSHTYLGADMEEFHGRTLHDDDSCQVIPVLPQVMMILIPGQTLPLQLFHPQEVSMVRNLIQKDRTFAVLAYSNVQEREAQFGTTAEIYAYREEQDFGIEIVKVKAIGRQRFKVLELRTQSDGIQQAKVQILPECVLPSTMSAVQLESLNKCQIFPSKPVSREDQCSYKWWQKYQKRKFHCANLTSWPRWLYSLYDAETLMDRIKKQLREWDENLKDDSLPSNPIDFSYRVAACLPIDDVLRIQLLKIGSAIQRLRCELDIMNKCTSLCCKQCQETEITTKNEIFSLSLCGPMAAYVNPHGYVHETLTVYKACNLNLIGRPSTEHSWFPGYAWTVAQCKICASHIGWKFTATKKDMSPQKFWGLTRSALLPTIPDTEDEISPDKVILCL
Assay: log2 fold change of degron read counts, EGFP-low vs EGFP+ sorted cells (limma voom), compound-induced degradation; higher = more compound-induced degradation of the degron-EGFP fusion; degrons are variants of IKZF1/3 zinc finger 2; compound dose not given here
Conditions: Jurkat, 18 h

[1] = compound: compound 19 (5-tert-butyl-thalidomide)
[2] = compound: compound 22 (5-morpholino-thalidomide)
[3] = compound: compound 33 (diphenyl IMiD analogue)
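Note: pooled lentiviral library of zinc finger degron-EGFP fusions in mCherry-positive Jurkat cells, FACS-sorted after compound exposure, with degron abundance counted by next-generation sequencing.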

FCCDVCGACFTQKGNLLRHIKL [46F_47C_49D_50V_52G_53A_54C_55F_67L_, Q9UKT9]
log2 fold change of degron read counts [1]: 0.633
log2 fold change of degron read counts [2]: 0.299
log2 fold change of degron read counts [3]: 1.47
log2 fold change of degron read counts (compound: thalidomide): -0.594

FWCNQCGAKFTQKGNLLRHIKL [46F_47W_49N_50Q_52G_53A_54K_55F_67L_, Q9UKT9]
log2 fold change of degron read counts [1]: 0.0883
log2 fold change of degron read counts [2]: 0.432
log2 fold change of degron read counts [3]: -1.2
log2 fold change of degron read counts (compound: thalidomide): -1.53

FTCNQCGRLFTQKGNLLRHIKL [46F_47T_49N_50Q_52G_53R_54L_55F_67L_, Q9UKT9]
log2 fold change of degron read counts [1]: -2.58
log2 fold change of degron read counts [2]: -2.81
log2 fold change of degron read counts [3]: -3.15
log2 fold change of degron read counts (compound: thalidomide): -2.31

FYCPICGRVFTQKGNLLRHIKL [46F_47Y_49P_50I_52G_53R_54V_55F_67L_, Q9UKT9]
log2 fold change of degron read counts [1]: -0.29
log2 fold change of degron read counts [2]: -0.155
log2 fold change of degron read counts [3]: 0.579
log2 fold change of degron read counts (compound: thalidomide): -1.3

FWCNQCGRTFTQKGNLLRHIKL [46F_47W_49N_50Q_52G_53R_54T_55F_67L_, Q9UKT9]
log2 fold change of degron read counts [1]: -1.55
log2 fold change of degron read counts [2]: -1.36
log2 fold change of degron read counts [3]: -1.37
log2 fold change of degron read counts (compound: thalidomide): -1.45

FVCDQCGAPFTQKGNLLRHIKL [46F_47V_49D_50Q_52G_53A_54P_55F_67L_, Q9UKT9]
log2 fold change of degron read counts [1]: -1.33
log2 fold change of degron read counts [2]: 0.669
log2 fold change of degron read counts [3]: -0.689
log2 fold change of degron read counts (compound: thalidomide): -0.0169

FICPICGRVFTQKGNLLRHIKL [46F_47I_49P_50I_52G_53R_54V_55F_67L_, Q9UKT9]
log2 fold change of degron read counts [1]: -1.47
log2 fold change of degron read counts [2]: -0.445
log2 fold change of degron read counts [3]: 0.321
log2 fold change of degron read counts (compound: thalidomide): 0.637

FGCPICGAWFTQKGNLLRHIKL [46F_47G_49P_50I_52G_53A_54W_55F_67L_, Q9UKT9]
log2 fold change of degron read counts [1]: 1.54
log2 fold change of degron read counts [2]: -0.463
log2 fold change of degron read counts [3]: 1.47
log2 fold change of degron read counts (compound: thalidomide): -0.0772
